# Source: PubChem
# An excerpt weighted towards active compounds, which were near 2.3% of everything screened.
# Lassa entry inh = Lassa virus entry inhibition; Lassa virus pseudotype entry inhibition, cell reporter; Potency, µM (titrated, usually from 37.9 µM), without a hit: at the top dose activity change, negative = inhibition, hits mostly inhibitors; 1.2% of 300,000 active; calls by dose curve; tested in HEK293 cells; note: nearly all actives have a fitted effect of over 50% in size
# MARV entry inh = inhibitors of Marburg virus binding or cell entry; Marburg virus pseudotyped entry inhibition, cell reporter; Potency, µM (titrated, usually from 37.8 µM), inactives show at the highest dose activity change, negative = inhibition, most hits filed as inhibitors; 1.8% of 300,000 active; calls by dose curve; tested in HEK293 cells
# AmpC no deterg = AmpC beta-lactamase inhibition without detergent; AID 485341; 0.52% of 330,000 active; AmpC nitrocefin hydrolysis, absorbance 480 nm, 0.0001% Triton; Potency, µM (top dose mostly 57.1 µM), for inactives: at the top dose activity change, negative = inhibition, actives largely listed as inhibitors;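 note: plate controls were no compound for no effect and no enzyme for full effect; nearly all actives have a fitted effect of over 20% in size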
# Target sequence (P00811 whole entry, looked up): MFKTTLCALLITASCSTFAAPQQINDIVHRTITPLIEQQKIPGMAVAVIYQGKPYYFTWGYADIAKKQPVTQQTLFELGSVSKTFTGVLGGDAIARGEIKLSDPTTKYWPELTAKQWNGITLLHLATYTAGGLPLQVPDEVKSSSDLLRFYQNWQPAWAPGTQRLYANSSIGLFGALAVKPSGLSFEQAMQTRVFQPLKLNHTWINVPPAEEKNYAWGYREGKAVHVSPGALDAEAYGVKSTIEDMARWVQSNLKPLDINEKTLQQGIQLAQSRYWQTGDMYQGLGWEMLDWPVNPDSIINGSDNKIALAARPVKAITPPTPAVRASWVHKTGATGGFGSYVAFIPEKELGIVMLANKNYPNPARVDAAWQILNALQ
#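 AmpC (5.3 nM in the dispensed reagent) in 20 mM phosphate pH 7.0 with 0.01% (detergent screen) or 0.0001% Triton X-100 was preincubated with compounds for 15 min at room temperature. Nitrocefin was then added from an 800 uM solution, and hydrolysis was followed at 480 nm.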
# AmpC inh detg = AmpC beta-lactamase inhibition with detergent present; AmpC hydrolysis of nitrocefin, absorbance 480 nm, 0.01% Triton; 0.041% of 370,000 active; AID 485294; Potency, µM (highest dose often 114 µM), for the others: at the highest dose activity change, negative = inhibition, most hits filed as inhibitors;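 note: 0% = no-compound wells and -100% = no-enzyme wells; nearly all actives have a fitted effect of over 25% in size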
#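 AmpC (5.3 nM in the dispensed reagent) in 20 mM phosphate pH 7.0 with 0.01% (detergent screen) or 0.0001% Triton X-100 was preincubated with compounds for 15 min at room temperature. Nitrocefin was then added from an 800 uM solution, and hydrolysis was followed at 480 nm.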
# AMA1 RON2 block = disrupts binding of P. falciparum AMA1 to RON2; AlphaScreen AMA1-biotinylated RON2 peptide binding; Potency, µM (titrated, usually from 58.2 µM), for inactives: at the highest dose activity change, negative = inhibition, most hits filed as inhibitors; 0.2% of 360,000 active;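 note: 0% = vehicle wells and -100% = peptide control; nearly all actives have a fitted effect of over 45% in size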
#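 AMA1 (3D7) with his tag at 25 nM final met compounds first, then biotinylated RON2 peptide at 25 nM; detection used donor plus acceptor beads, 10 µg/mL apiece, read by AlphaScreen after 30 min at room temperature.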
# The depositor's hits bear a star; u = inconclusive; x = not tested or not shown; [ ] = another dose, or the depositor's remark. Unless noted, calls come from the whole dose curve; as a rule, active = well fitted curve in the direction sought with a large enough effect; inconclusive = small, poorly fitted or top-dose-only effect, or another doubt; inactive = no such curve, though single readings can be large; an effect the other way counts as inactive or inconclusive. Unless noted, % is set by controls: 0 for no effect and ±100 for the full control effect; potency is the fitted concentration of half-maximal effect.
SMILES,Lassa entry inh,MARV entry inh,AmpC no deterg,AmpC inh detg,AMA1 RON2 block
Cc1ccc(C)c(N2CCN(C(=O)c3cc(S(=O)(=O)N4CCCCC4)cn3C)CC2)c1,-7%[46.1 µM],x,x,19%,x
CCN(Cc1ccccc1)C(=O)Nc1ccc2c(c1)N(C)C(=O)c1ccccc1S2,u,u,x,23%,x
CCN(CC)CCNC(=O)c1ccc(NC(=O)c2ccccc2-c2ccc(C(F)(F)F)cc2)cc1,u,2.8µM*,79%,-8%,56%
Cc1cc(C)nc(NC(=NCCc2c[nH]c3ccccc23)NC(=O)Nc2ccccc2)n1,u,15µM*,-21%,u,0%
COc1ccc(S(=O)(=O)N(CC(=O)NCCc2ccccc2)c2ccc(Cl)cc2)cc1,1%[46.1 µM],1%[46.1 µM],x,-15%,x
O=C1/C(=C\c2ccccc2)CCc2c1[nH]c1ccccc21,u,16µM*,-25%,1%,23%
Cc1ccccc1-n1c(SCC(=O)N/N=C/c2c(C)nn(-c3ccccc3)c2C)nc2ccccc2c1=O,u,7.3µM*,14%,-11%,0%
COCCN1C(=O)NC(c2ccccc2)C(C(=O)OC)=C1C (configuration not stated),x,8%[14.2 µM],x,x,x
CC1Cc2ccccc2N1S(=O)(=O)c1cccc(C(=O)OCC(=O)NCc2ccco2)c1 (configuration not stated),4%,-1%[46.1 µM],-44%,-2%,-7%
COC(=O)c1cc2c(-c3ccccc3)cc3ccccn3c-2c1C(=O)OC,u,u,88%,-17%,18µM*
Cc1cc(C(=O)COC(=O)c2ccc(O)cc2O)c(C)n1-c1ccc(OC(F)F)cc1,u,7.9µM*,-57%,0%,-1%
Cc1ccc(C(=O)Nc2cc3cc(Cl)ccc3oc2=O)cc1,9%[46.1 µM],x,x,0%,x
CCCCn1c(C(C)NC(=O)COC)nc2ccccc21 (configuration not stated),3%,-19%,-10%,0%,-2%
COc1cccc(CNC(=O)C2CCC(CNS(=O)(=O)c3ccc(Br)s3)CC2)c1 (configuration not stated),-10%[46.1 µM],2%[46.1 µM],x,11%,x
CSc1ccc(/C=N/NC(=O)c2ccc(C)c(C)c2)cc1,u,-19%,-32%,4%,-2%
CN(C)CCCN(C(=O)c1ccc2c(c1)CCCC2)c1nc2cc3c(cc2s1)OCO3,u,11µM*,121%,-7%,-12%
O=C(NC1CCN(Cc2ccccc2)CC1)c1ccccc1OCc1ccccc1Cl,10µM*,u,69%,2%,-26%
Cc1nn(CCCC(=O)NCc2cccc(Cl)c2)c(=O)c2c1sc1ccccc12,20%[46.1 µM],-2%[46.1 µM],x,16%,x
CCCn1c(SCc2nc(-c3ccccc3C)no2)nnc1-c1ccc(Cl)cc1,1%[46.1 µM],-4%[46.1 µM],x,11%,x
Cc1cccc(N2CCN(C(=O)CCS(=O)(=O)c3ccc4c(c3)CC(=O)N4C)CC2C)c1 (configuration not stated),12%[46.1 µM],x,x,3%,x
CCOC(=O)C(=Cc1ccc(-n2cncn2)cc1)C(=O)OCC,11µM*,u,-7%,2%,5%
CCOC(=O)c1ccc(NC(=O)C(C)Sc2nc(=O)cc(N)n2CCc2ccccc2)cc1 (configuration not stated),-3%[46.1 µM],5µM*,x,0%,x
COCCn1ccc2c(OCC(=O)NCc3ccc(C)cc3)cccc2c1=O,u,20%,-12%,-9%,6%
Cc1ccc(SC2=C(Sc3ccc(C)cc3)C(=O)c3ccccc3C2=O)cc1,11%[46.1 µM],2%[46.1 µM],-49%,-5%,u
CC(=O)Nc1ccc(Nc2cc(C)nc3ccccc23)cc1,-17%[46.1 µM],u,x,x,-3%
SMILES,Lassa entry inh,MARV entry inh,AmpC no deterg,AmpC inh detg,AMA1 RON2 block
Cc1nc2c(=O)n(C)c(=O)n(C)c2nc1Cl,u,8.2µM*,1%,u,9%
Cc1cc(C)nc(/N=C(\N)Nc2ccc(C(C)C)cc2)n1,u,10µM*,-31%,4%,-20%
CCOc1ccc(NC(=O)CSC2=C(C#N)[C@H](c3ccc4c(c3)OCO4)CC(=O)N2)cc1,x,5%[46.1 µM],x,x,x
Cc1ccc2oc3c(c(=O)c2c1)C(c1ccccc1F)N(c1ccccn1)C3=O (configuration not stated),4%[46.1 µM],-2%[46.1 µM],x,19%,x
O=C(NC1CCCCCCC1)c1ccc(S(=O)(=O)N2CCCC2)cc1,-22%,1%,0%,-9%,-6%
N#CC1CCCc2c1[nH]c1ccc([N+](=O)[O-])cc21 (configuration not stated),u,10µM*,-23%,-13%,-2%
COc1ccccc1CN1CCCC(C(=O)c2ccccc2OC)C1 (configuration not stated),u,u,-19%,2%,15%
COc1ccc(S(=O)(=O)Nc2ccc(Cc3ccncc3)cc2)cc1OC,u,1.4µM*,-2%,-12%,-16%
COc1ccc2c(c1)CCc1c(C(=O)Nc3c(C)nn(Cc4ccc(C)cc4)c3C)noc1-2,-23%[46.1 µM],u,x,-1%,x
CCOc1ccc(N(CC)S(=O)(=O)N2CCCC(C(=O)NCCc3ccccc3OC)C2)cc1 (configuration not stated),u,x,x,-7%,x
O=C(Nc1ccc(N2CCN(C(=O)c3ccccc3)CC2)cc1)c1cc([N+](=O)[O-])ccc1N1CCOCC1,6%,0.63µM*,175%,6%,-15%
O=C1c2ccccc2C(O)(C2N=CC=N2)N1CCc1ccccc1 (configuration not stated),x,10%,x,x,x
O=C(N/N=C/c1c(O)ccc2ccccc12)c1ccc(CO)nc1,u,11µM*,0%,-1%,1%
O=C(NCC(c1ccco1)N1CCc2ccccc2C1)c1ccc(Cl)c([N+](=O)[O-])c1 (configuration not stated),u,-4%,-32%,-20%,-10%
Cc1cc[n+](C(C)C(=O)c2ccc(-c3ccccc3)cc2)cc1 (configuration not stated),10µM*,u,43%,2%,2%
C/C(=N\N=C1\NC(=O)C(Cc2ccccc2)S1)c1ccccc1 (configuration not stated),2.3µM*,25%,-41%,-3%,61%
CCOC(=O)CSc1nc2nc(C)cc(C)n2n1,x,x,10µM*,u,2%
CCN(c1ccccc1)S(=O)(=O)c1ccc(N2CCN(c3ccc(O)cc3)CC2)nc1,7.9µM*,u,-46%,x,u
FC(F)(F)c1ccc(Cl)c(-n2c(-c3cc(-c4ccco4)[nH]n3)n[nH]c2=S)c1,-16%,-27%,4µM*,3%,84%
Cc1nn(C)c(C)c1NC(=O)COc1ccc(Cl)cc1,x,x,-12%,-2%,1%
